Inconclusive results are not listed. Activity calls are given as the source filed them. Calls follow the shape of the dose curve; as a rule, active = well fitted curve in the direction sought with a large enough effect; inconclusive = small, poorly fitted or top-dose-only effect, or another doubt; inactive = no such curve, though single readings can be large; an effect the other way counts as inactive or inconclusive.
Key:
[1] = qHTS of pediatric cancer cell lines to identify multiple opportunities for drug repurposing: Confirmatory screen for BT-37 cells (AID 1347117); also: potency is read from the fitted curve at half-maximal effect;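 also: viability measured after 48 h of compound exposure; nearly all actives have a fitted effect of over 55% in size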
Outline: (§1)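 Cells (500-1,000/well) in growth media were settled 5 h at 37 degrees C, then given compounds for 48 h. Viability was read as CellTiter-Glo luminescence. Primary runs used MIPE at 11 points (0.78 nM-46 µM) and NPC at 8 points (0.59 nM-46 µM); follow-ups used 11 points.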

[2] = qHTS of pediatric cancer cell lines to identify multiple opportunities for drug repurposing: Confirmatory screen for TC32 cells (AID 1347118);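 also: cells exposed to compound for 48 h before the read; nearly all actives have a fitted effect of over 65% in size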; also: potency is read from the fitted curve at half-maximal effect
Outline: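 qHTS, TC32, 48 h drug treatment, CellTiter-Glo luminescence as a proxy for metabolically active cells; primary top concentration 46 µM (MIPE 11-pt, NPC 8-pt); confirmatory 11-pt.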

[3] = qHTS of pediatric cancer cell lines to identify multiple opportunities for drug repurposing: Confirmatory screen for MG 63 (6-TG R) cells (AID 1347119); also: nearly all actives have a fitted effect of over 55% in size; also: potency is read from the fitted curve at half-maximal effect
Outline: as §1

[4] = qHTS of pediatric cancer cell lines to identify multiple opportunities for drug repurposing: Confirmatory screen for control Hh wild type fibroblast cells (AID 1347121); also: nearly all actives have a fitted effect of over 70% in size; also: potency is read from the fitted curve at half-maximal effect
Outline: as §1

[5] = qHTS of pediatric cancer cell lines to identify multiple opportunities for drug repurposing: Confirmatory screen for U-2 OS cells (AID 1347122); also: nearly all actives have a fitted effect of over 65% in size; also: potency is read from the fitted curve at half-maximal effect
Outline: as §1

[6] = qHTS of pediatric cancer cell lines to identify multiple opportunities for drug repurposing: Confirmatory screen for SK-N-SH cells (AID 1347129);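 also: cells exposed to compound for 48 h before viability read; nearly all actives have a fitted effect of over 60% in size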; also: potency is read from the fitted curve at half-maximal effect
Outline: as §1

[7] = qHTS of pediatric cancer cell lines to identify multiple opportunities for drug repurposing: Confirmatory screen for Rh41 cells (AID 1347123);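 also: 48 h compound exposure; nearly all actives have a fitted effect of over 60% in size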; also: potency is read from the fitted curve at half-maximal effect
Outline: as §1

[8] = qHTS of pediatric cancer cell lines to identify multiple opportunities for drug repurposing: Confirmatory screen for Rh18 cells (AID 1347125); also: nearly all actives have a fitted effect of over 55% in size; also: potency is read from the fitted curve at half-maximal effect
Outline: as §1

[9] = qHTS of pediatric cancer cell lines to identify multiple opportunities for drug repurposing: Confirmatory screen for Rh30 cells (AID 1347126); also: nearly all actives have a fitted effect of over 55% in size; also: potency is read from the fitted curve at half-maximal effect
Outline: as §1

[10] = qHTS of pediatric cancer cell lines to identify multiple opportunities for drug repurposing: Confirmatory screen for Saos-2 cells (AID 1347127); also: nearly all actives have a fitted effect of over 60% in size; also: potency is read from the fitted curve at half-maximal effect
Outline: as §1

[11] = tested on: Zika virus NS2B-NS3 protease; test: Primary screen GU AMC qHTS for Zika virus inhibitors (AID 1347154); also: nearly all actives have a fitted effect of over 70% in size; also: potency is read from the fitted curve at half-maximal effect
Outline: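 Unlinked Zika NS2B hydrophilic domain/NS3 protease domain noncovalent complex (25 nM final) in 10 mM Tris-HCl pH 8.0, 0.01% Tween 20, with AMC peptide substrate. Fluorescence (ex 340, em 450 nm) change over 15 min, room temperature; percent inhibition fitted to 4-parameter Hill equation.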

[12] = qHTS of pediatric cancer cell lines to identify multiple opportunities for drug repurposing: Confirmatory screen for RD cells (AID 1347124);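 also: cells exposed to compound for 48 h before viability readout; nearly all actives have a fitted effect of over 65% in size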; also: potency is read from the fitted curve at half-maximal effect
Outline: as §1

[13] = qHTS of pediatric cancer cell lines to identify multiple opportunities for drug repurposing: Confirmatory screen for OHS-50 cells (AID 1347128); also: potency is read from the fitted curve at half-maximal effect
Outline: as §1

[14] = tested on: Zika virus NS2B-NS3 protease (unlinked complex); test: Confirmatory screen GU AMC qHTS for Zika virus inhibitors (AID 1347153);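 also: enzyme at 25 nM with substrate at 10 µM below its Km of 18.3 µM; potency is read from the fitted curve at half-maximal effect; nearly all actives have a fitted effect of over 70% in size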
Outline: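 Fluorescence change (ex 340/em 450 nm) over 15 min, ~20% substrate conversion, normalized to no-inhibitor and no-enzyme controls, then Hill-fitted. Unlinked protease at 25 nM; AMC peptide 10 µM.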

[15] = ZIKV-mCherry secondary qHTS for Zika virus inhibitors (AID 1347158); also: top concentration of the series differs between compounds
Outline: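 After overnight seeding at 37 °C, Vero cells receive compound and then ZIKV-mCherry (MOI 1). Following 48-72 h infection, cells are fixed, counterstained with Hoechst, and imaged; percent infected cells is derived from an mCherry intensity cut-off of 450 RFU.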

[16] = biological target: Furin (Homo sapiens) (UniProt P09958); test: Furin counterscreen qHTS for Zika virus inhibitors (AID 1347149); also: potency is read from the fitted curve at half-maximal effect; nearly all actives have a fitted effect of over 70% in size
Outline: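 Fluorogenic cleavage of BOC-RVRR-AMC (2 microM final, Km ~15 µM) was monitored (ex 340, em 450 nm) at 37C after 15 min RT preincubation of 5 nM furin with compounds in HEPES pH 7.0 buffer with CaCl2 and Triton X-100. Percent inhibition was fitted to a 4-parameter Hill curve.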

[17] = tested on: Zika virus NS2B-NS3 protease (linked construct); test: Confirmatory screen NINDS AMC qHTS for Zika virus inhibitors (AID 1347152)
Outline: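 Concentration-response confirmation used the NINDS linked protease (NS2B hydrophilic domain joined to NS3 protease domain), 1 nM, with a 15-min compound preincubation. Substrate, Nle-KRR-AMC at 10 microM, was read by UV fluorescence before and after 15 min.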

Chain of Furin (Homo sapiens) (P09958 whole entry, looked up): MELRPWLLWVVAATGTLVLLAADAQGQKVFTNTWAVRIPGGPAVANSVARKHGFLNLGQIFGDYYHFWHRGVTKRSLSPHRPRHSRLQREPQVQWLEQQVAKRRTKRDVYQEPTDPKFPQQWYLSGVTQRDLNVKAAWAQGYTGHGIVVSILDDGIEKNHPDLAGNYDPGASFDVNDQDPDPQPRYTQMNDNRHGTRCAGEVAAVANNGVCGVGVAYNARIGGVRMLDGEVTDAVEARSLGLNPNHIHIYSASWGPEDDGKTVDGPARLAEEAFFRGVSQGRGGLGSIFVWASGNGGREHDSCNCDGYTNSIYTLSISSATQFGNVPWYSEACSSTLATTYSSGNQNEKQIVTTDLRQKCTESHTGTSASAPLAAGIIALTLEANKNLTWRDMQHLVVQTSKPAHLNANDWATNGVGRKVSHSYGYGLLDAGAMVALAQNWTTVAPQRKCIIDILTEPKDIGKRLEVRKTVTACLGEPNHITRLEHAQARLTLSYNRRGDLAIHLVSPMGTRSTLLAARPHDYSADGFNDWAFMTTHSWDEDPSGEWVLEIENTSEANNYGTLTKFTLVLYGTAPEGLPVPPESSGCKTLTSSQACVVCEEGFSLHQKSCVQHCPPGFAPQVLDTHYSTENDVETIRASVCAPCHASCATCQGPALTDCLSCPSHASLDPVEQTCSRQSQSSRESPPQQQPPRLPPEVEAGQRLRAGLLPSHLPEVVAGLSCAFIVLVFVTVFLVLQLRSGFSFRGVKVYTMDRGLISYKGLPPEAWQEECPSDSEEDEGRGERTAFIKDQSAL

SMILES	Potency [1]	Potency [2]	Potency [3]	Potency [4]	Potency [5]	Potency [6]	Potency [7]	Potency [8]	Potency [9]	Potency [10]	Potency [11]	Potency [12]	Potency [13]	Potency [14]	Potency [15]	Potency [16]	Potency [17]
Cc1cc(C(=O)N2CCN(c3cccc(Cl)c3)CC2)n(-c2ccccc2)n1	5.22 µM (active)	2.61 µM (active)	1.65 µM (active)	inactive	3.29 µM (active)	inactive	–	–	–	–	–	–	–	–	–	–	–
C=CC(=O)Nc1cccc(Oc2nc(Nc3ccc(N4CCN(C)CC4)cc3OC)ncc2Cl)c1	20.8 µM (active)	14.7 µM (active)	23.3 µM (active)	inactive	–	18.7 µM (active)	16.5 µM (active)	20.8 µM (active)	13.1 µM (active)	23.3 µM (active)	inactive	–	–	–	–	–	–
Cc1ccc(NC(=O)C2(c3ccc4c(c3)OC(F)(F)O4)CC2)nc1-c1cccc(C(=O)O)c1	inactive	inactive	inactive	inactive	9.27 µM (active)	inactive	8.27 µM (active)	–	9.27 µM (active)	inactive	inactive	10.4 µM (active)	–	–	–	–	–
Cc1cnc(Nc2ccc(F)cc2Cl)nc1-c1c[nH]c(C(=O)N[C@H](CO)c2cccc(Cl)c2)c1	inactive	inactive	inactive	inactive	6.57 µM (active)	18.7 µM (active)	18.5 µM (active)	inactive	–	inactive	–	–	–	–	–	–	–
CC[C@H]1CN2CCc3cc(OC)c(OC)cc3[C@H]2C[C@@H]1C[C@@H]1NCCc2cc(OC)c(OC)cc21	0.293 µM (active)	0.233 µM (active)	0.827 µM (active)	inactive	0.928 µM (active)	0.332 µM (active)	1.47 µM (active)	–	5.85 µM (active)	0.928 µM (active)	inactive	0.369 µM (active)	0.414 µM (active)	–	–	–	–
CCNC(=O)Nc1ccc2ncc(Nc3ccc(C)cc3)nc2n1	inactive	inactive	inactive	inactive	inactive	inactive	inactive	inactive	inactive	inactive	inactive	inactive	inactive	–	–	–	–
CC1(C)CCC(c2ccc(Cl)cc2)=C(CN2CCN(c3ccc(C(=O)NS(=O)(=O)c4ccc(N[C@H](CCN5CCOCC5)CSc5ccccc5)c(S(=O)(=O)C(F)(F)F)c4)cc3)CC2)C1	inactive	inactive	inactive	inactive	inactive	–	inactive	inactive	–	inactive	–	inactive	inactive	–	–	–	–
NC(=O)Nc1cc(-c2cccc(F)c2)sc1C(=O)N[C@H]1CCCNC1	0.827 µM (active)	0.737 µM (active)	1.04 µM (active)	20.8 µM (active)	1.17 µM (active)	3.72 µM (active)	1.47 µM (active)	6.57 µM (active)	–	1.65 µM (active)	–	–	0.737 µM (active)	–	–	–	–
O=C(O)c1ccc2cc(-c3ccc(O)c(C45CC6CC(CC(C6)C4)C5)c3)ccc2c1	1.47 µM (active)	0.585 µM (active)	0.585 µM (active)	inactive	–	inactive	3.29 µM (active)	–	0.104 µM (active)	1.31 µM (active)	–	–	2.93 µM (active)	–	–	–	–
Cc1c(NC(=O)OC[C@@H]2COCCN2)cn2ncnc(Nc3ccc4c(cnn4Cc4cccc(F)c4)c3)c12	18.5 µM (active)	26.1 µM (active)	inactive	inactive	20.8 µM (active)	–	16.5 µM (active)	–	–	inactive	inactive	inactive	–	–	–	–	–
Cc1cc(Nc2ncnc3ccc(-c4ccc(CNCCS(C)(=O)=O)o4)cc23)ccc1Oc1ccn2ncnc2c1	16.5 µM (active)	18.5 µM (active)	inactive	inactive	–	20.9 µM (active)	2.33 µM (active)	–	–	–	–	–	–	–	–	–	–
COC(=O)[C@]12CCC(C)(C)C[C@@H]1[C@@H]1C(=O)C=C3[C@@]4(C)C=C(C#N)C(=O)C(C)(C)[C@@H]4CC[C@@]3(C)[C@]1(C)CC2	3.69 µM (active)	3.29 µM (active)	4.65 µM (active)	7.37 µM (active)	2.08 µM (active)	2.09 µM (active)	2.33 µM (active)	5.22 µM (active)	3.29 µM (active)	3.69 µM (active)	–	1.65 µM (active)	5.22 µM (active)	–	–	–	–
CC[C@@H]1C(=O)N(C)c2cnc(Nc3ccc(C(=O)NC4CCN(C)CC4)cc3OC)nc2N1C1CCCC1	0.131 µM (active)	0.0522 µM (active)	0.0928 µM (active)	18.5 µM (active)	–	6.62 µM (active)	–	18.5 µM (active)	–	0.0369 µM (active)	inactive	0.0465 µM (active)	0.0522 µM (active)	–	–	–	–
C[C@@H](Oc1cc(-n2cnc3ccc(CN4CCN(C)CC4)cc32)sc1C(N)=O)c1ccccc1C(F)(F)F	0.24 µM (active)	0.0537 µM (active)	0.0603 µM (active)	42.7 µM (active)	–	13.2 µM (active)	4.14 µM (active)	47.9 µM (active)	13.1 µM (active)	–	inactive	–	0.0759 µM (active)	–	–	–	–
C=CC(=O)Nc1cc2c(Nc3ccc(F)c(Cl)c3)ncnc2cc1C#CC(C)(C)N1CCN(C)CC1	3.02 µM (active)	3.02 µM (active)	4.27 µM (active)	19.1 µM (active)	4.79 µM (active)	4.29 µM (active)	2.69 µM (active)	6.03 µM (active)	3.8 µM (active)	4.27 µM (active)	–	6.03 µM (active)	6.03 µM (active)	–	–	–	–
CCC1=C[C@@H]2CN(C1)Cc1c([nH]c3ccccc13)[C@@](C(=O)OC)(c1cc3c(cc1OC)N(C)[C@@H]1[C@@](O)(C(=O)OC)[C@H](OC(C)=O)[C@]4(CC)C=CCN5CC[C@]31[C@@H]54)C2	7.37 µM (active)	6.57 µM (active)	13.1 µM (active)	inactive	7.37 µM (active)	5.9 µM (active)	0.369 µM (active)	inactive	23.3 µM (active)	7.37 µM (active)	inactive	0.369 µM (active)	11.7 µM (active)	–	–	–	–
CC1=C(CO)C(=O)O[C@@H]([C@@H](C)[C@H]2CC[C@H]3[C@@H]4C[C@H]5O[C@]56[C@@H](O)C=CC(=O)[C@]6(C)[C@@H]4CC[C@]23C)C1	inactive	inactive	inactive	inactive	inactive	inactive	inactive	–	–	inactive	–	–	–	–	–	–	–
CC(C)c1cnn2c(NCc3ccccc3)cc(N[C@@H](CO)[C@H](O)CO)nc12	0.369 µM (active)	0.522 µM (active)	0.827 µM (active)	inactive	0.465 µM (active)	0.332 µM (active)	0.737 µM (active)	–	–	0.585 µM (active)	–	0.737 µM (active)	0.522 µM (active)	–	–	–	–
Cc1c(C)n(Cc2ccc(-c3ccccc3C(=O)O)cc2)c2ccc(C(=O)N[C@@H](C)c3ccc([N+](=O)[O-])cc3)cc12	inactive	inactive	inactive	inactive	inactive	inactive	9.27 µM (active)	inactive	inactive	inactive	19.2 µM (active)	inactive	inactive	21.5 µM (active)	inactive	–	–
COc1cccc2c(NCc3ccccc3)nc(-n3c(N)nc4ccccc43)nc12	7.37 µM (active)	7.37 µM (active)	5.85 µM (active)	9.27 µM (active)	–	8.33 µM (active)	0.208 µM (active)	–	0.0465 µM (active)	9.27 µM (active)	inactive	–	8.27 µM (active)	–	–	–	–
CNC(=O)c1ccc(N2C(=S)N(c3cnc(C#N)c(C(F)(F)F)c3)C(=O)C23CCC3)cc1F	inactive	inactive	inactive	inactive	inactive	inactive	inactive	inactive	inactive	inactive	inactive	inactive	inactive	–	–	–	–
COC(=O)Nc1nc2ccc(C(=O)c3ccc(F)cc3)cc2[nH]1	2.61 µM (active)	1.17 µM (active)	1.47 µM (active)	inactive	–	inactive	–	inactive	inactive	1.85 µM (active)	inactive	2.93 µM (active)	2.61 µM (active)	–	–	–	–
CCN1CCN(Cc2ccc(-c3cc4c(N[C@H](C)c5ccccc5)ncnc4[nH]3)cc2)CC1	2.69 µM (active)	0.759 µM (active)	13.5 µM (active)	42.7 µM (active)	12 µM (active)	10.8 µM (active)	1.51 µM (active)	33.9 µM (active)	15.1 µM (active)	4.27 µM (active)	17.1 µM (active)	21.4 µM (active)	4.79 µM (active)	49.4 µM (active)	–	27.8 µM (active)	44.1 µM (active)
CC1(C)OC2=C(C(=O)c3ccccc3C2=O)[C@H](NCc2ccccc2)[C@H]1O	5.22 µM (active)	4.14 µM (active)	16.5 µM (active)	13.1 µM (active)	1.85 µM (active)	5.9 µM (active)	2.93 µM (active)	7.37 µM (active)	–	8.27 µM (active)	–	8.27 µM (active)	7.37 µM (active)	–	–	–	–
Cc1ccc(C(N)=O)cc1Nc1nccc(-c2cn(C(C)C)c3cnccc23)n1	6.76 µM (active)	7.59 µM (active)	inactive	inactive	15.1 µM (active)	6.79 µM (active)	13.5 µM (active)	–	–	21.4 µM (active)	inactive	–	12 µM (active)	–	–	–	–

Source: PubChem BioAssay (NCATS)
